Mdm2 MdmX PPI: inhibitors of human Mdm2-MdmX association, primary screen, cell-based, luminescence, split luciferase, SaOS-2, uHTS; 330,000 tested, 3% active; Protein Mdm4 (Homo sapiens) + E3 ubiquitin-protein ligase Mdm2 (Homo sapiens), …; inhibition, % at 8 µM; SaOS-2 split-luciferase Mdm2/MdmX complementation;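 active = inhibition of at least 50% at 8 µM in the primary screen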
Target sequence (O15151 whole entry, looked up): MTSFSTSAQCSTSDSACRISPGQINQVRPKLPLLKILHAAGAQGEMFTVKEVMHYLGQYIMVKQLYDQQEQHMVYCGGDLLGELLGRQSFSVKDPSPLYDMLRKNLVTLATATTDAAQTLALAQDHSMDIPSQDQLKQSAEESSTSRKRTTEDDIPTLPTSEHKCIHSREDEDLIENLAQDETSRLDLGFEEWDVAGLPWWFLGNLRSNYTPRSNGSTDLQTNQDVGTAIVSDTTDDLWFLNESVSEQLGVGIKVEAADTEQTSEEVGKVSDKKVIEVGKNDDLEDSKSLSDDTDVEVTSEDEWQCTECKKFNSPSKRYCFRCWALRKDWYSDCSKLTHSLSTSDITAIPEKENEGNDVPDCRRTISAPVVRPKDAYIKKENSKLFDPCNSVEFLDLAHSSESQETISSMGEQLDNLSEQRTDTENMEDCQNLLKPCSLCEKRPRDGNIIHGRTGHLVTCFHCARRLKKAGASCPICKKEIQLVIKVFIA
Target sequence (Q00987 whole entry, looked up): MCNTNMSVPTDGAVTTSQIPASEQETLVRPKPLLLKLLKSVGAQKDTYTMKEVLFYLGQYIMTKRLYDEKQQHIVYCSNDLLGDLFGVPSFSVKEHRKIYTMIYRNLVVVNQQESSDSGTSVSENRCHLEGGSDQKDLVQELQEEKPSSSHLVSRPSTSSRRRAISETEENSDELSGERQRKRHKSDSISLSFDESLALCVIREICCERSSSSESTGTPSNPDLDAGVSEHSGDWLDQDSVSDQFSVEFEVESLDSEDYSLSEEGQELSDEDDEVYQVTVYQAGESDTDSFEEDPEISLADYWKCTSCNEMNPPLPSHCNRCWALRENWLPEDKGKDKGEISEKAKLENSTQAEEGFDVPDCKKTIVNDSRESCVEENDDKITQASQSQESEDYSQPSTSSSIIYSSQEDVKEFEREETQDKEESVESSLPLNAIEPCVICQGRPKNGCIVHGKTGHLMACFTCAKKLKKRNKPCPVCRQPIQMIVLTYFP
SKKanGAS inh: S. pyogenes SKKanGAS growth inhibitors in kanamycin, primary screen, streptokinase expression inhibitor project, SKKanGAS strain, BacTiter-Glo luminescence; 300,000 tested, 1.3% active; 6 h; inhibition, % at 7.5 µM; AID 1662, 2009;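 active = mean replicate score, as percent of positive control median, at least 50; inconclusive = mean below 50 but one replicate at or above 50; inactive = mean and every replicate below 50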;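 also: strain carries kanamycin resistance gene driven by streptokinase promoter and grows in 40 µg/ml kanamycin; loss of luminescence reflects streptokinase promoter inhibition or plain growth inhibition; 0% = median of DMSO wells and 100% = positive control at its reference dose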
GRIN3A LBD mod: binders of NR3A ligand-binding domain, primary screen, biophysical, differential scanning fluorimetry, uHTS | NR3A LBD differential scanning fluorimetry, Tm shift; 0% = protein alone, 100% = glycine-bound protein | Tm shift relative to glycine control, % at 25 µM | 340,000 tested, 2.5% active;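 active = melting temperature shift of at least 10% of the positive control shift, at one fixed dose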
Beta cell apopt: inhibitors of cytokine-induced beta cell apoptosis, primary screen, luminescence; INS-1E cytokine-induced death, ATP luminescence, 48 h; percent of positive-control rescue, neutral wells zero; protection from apoptosis, % (test concentration not listed); 300,000 tested, 0.8% active;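 active = Every replicate reaches about 75%, or at least half do and their mean reaches it too, limit read from the data; inconclusive = At least half of replicates reach the limit but their mean does not; inactive = Under half of replicates reach the limit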;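 also: 0% = cytokine-treated negative control wells and 100% = positive control rescue; higher means more ATP so stronger rescue from cytokine killing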
CSC inhib: cancer stem cell viability inhibitors, primary screen, luminescence | AID 2717, 2010 | cancer stem cell-like cells viability | inhibition, % at 7.5 µM | 300,000 tested, 1.1% active; in the data active = inhibition above about 75%; inconclusive = no clear call, values can overlap the other calls; tested in HMLE shEcad cells
MPTP block: mitochondrial permeability transition pore inhibitors, primary screen, biochemical, isolated mouse mitochondria, absorbance; 360,000 tested, 1.4% active; Ca2+ swelling absorbance, 30 min; inhibition, % at 10 µM;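 active = inhibition of 50% or more, scaled per plate between neutral and stimulator controls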;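 also: 0% = DMSO wells given calcium and 100% = 1 mM EGTA wells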
Mdm2-MdmX conf: Mdm2-MdmX complex disruptors, retested hits, confirmation, luminescence, single concentration; AID 489028, 2010; inhibition, % at 8 µM; 10,000 tested, 55% active; Mdm2-MdmX binding, luminescent assay; shares compounds with Mdm2 MdmX PPI; in the data active = inhibition above about 40%
Full FLuc ctr: full-length luciferase signal inhibition, confirmation, counter-screen for Mdm2/MdmX interaction inhibitor project, cell-based, single concentration, SaOS-2; shares compounds with Mdm2 MdmX PPI; SaOS-2 full-length luciferase counterscreen, luminescence; inhibition, % at 8 µM; 6,200 tested, 77% active;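 active = mean inhibition at 8 µM reaching about 37%, which flags the compound as non-specific, limit read from the data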;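 also: p53-null SaOS-2 cells with luciferase driven by a doxycycline-inducible promoter; compound on cells about two nights before reading with doxycycline added after day one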
Numbers without * were called inactive; ? = inconclusive; / = no result shown. Shown are actives, neighbours in structure and some others; about 6.9% of the full set was active somewhere.

SMILES | Mdm2 MdmX PPI | SKKanGAS inh | GRIN3A LBD mod | Beta cell apopt | CSC inhib | MPTP block | Mdm2-MdmX conf | others
COc1ccc(C2CC(c3cccc(C(F)(F)F)c3)=NN2c2ccc(S(N)(=O)=O)cc2)cc1 (stereo not given) | 87* | / | 28* | / | / | 0 | 30
CC(C)C(=O)N[C@H]1CCC2C3CC=C4C[C@@H](O)CC[C@]4(C)C3CC[C@@]21C (stereo not given in full) | 2 | / | 0 | 2 | -12 | 1 | /
O=C(CCC1CCCCC1)NCCN1C2=NC[C@@H](Cc3ccccc3)N2C[C@H]1Cc1ccc(O)cc1 | 67* | -3 | 1 | -5 | 1 | 0 | 54* | Full FLuc ctr=63*
COc1ccc(C(=O)NC2CCCc3c2cnn3-c2cc(F)cc(F)c2)c(OC)c1OC (stereo not given) | 53* | 8 | -1 | 3 | 26 | -2 | 47* | Full FLuc ctr=57*
COc1ccc(-c2csc(NC(=O)CCn3cnc4ccccc4c3=O)n2)cc1OC | 58* | 5 | 4 | 19 | -3 | 0 | 2
CC1=NNC(=O)/C1=C\c1cn(-c2ccccc2)nc1-c1cccs1 | 83* | 6 | 1 | 99* | 81* | -1 | 56* | Full FLuc ctr=26
c1ccc2c(c1)ncn2-c1ccc(-c2ccnc(-c3ccncc3)n2)cc1 | 53* | 5 | 0 | -2 | 2 | 0 | 16
COc1ccc(N=C2NC(=O)/C(=C\c3ccco3)S2)cc1 | -2 | 1 | -2 | 3 | / | 0 | /
Cc1cc(C(C)(C)C)cc(C)c1C[n+]1ccc2ccccc2c1 | 51* | 4 | -2 | 111* | 10 | 1 | 19
COc1ccc(NC(=O)c2nc(C)c(C3(C)CC(c4cccnc4)=NO3)s2)cc1 (stereo not given) | 60* | 7 | 0 | 13 | 6 | 0 | 59* | Full FLuc ctr=66*
Cc1ccc(S(=O)(=O)N2CCC(C(=O)Nc3ccc(N4CCOCC4)cc3)CC2)cc1C | 6 | / | -1 | / | / | -1 | /
Nc1cccc2cc(-c3ccccc3)oc12 | -40 | / | -12 | -1 | 7 | 1 | /
COc1ccccc1NC(=O)c1sc2ncn(Cc3ccc(C)cc3)c(=O)c2c1C | 55* | 10 | -1 | 7 | -8 | 0 | -7
Cc1cc(C)c(S(=O)(=O)c2ccccc2)c(OC(=O)c2c(Cl)cc(Cl)cc2Cl)n1 | 52* | 4 | 2 | -5 | -4 | -2 | 21
COc1ccc(OC)c(CCNC(=O)c2ccc(CS(=O)Cc3ccc(Cl)cc3)o2)c1 (stereo not given) | 5 | 2 | -4 | 1 | 3 | -1 | /
O=C(O)c1cccc(S(=O)(=O)Nc2ccccc2-c2ccccc2)c1 | 12 | -5 | -2 | 3 | 22 | -2 | /
CC(C)OCCCn1c(=N)c(C(N)=S)cc2c(=O)n3ccccc3nc21 | 61* | -5 | 0 | / | 3 | 2 | 30
O=C(Cc1c(Cl)cccc1Cl)N/N=C/c1cccnc1 | 16 | / | 0 | -3 | -7 | 1 | /
Cc1ccc(C(=O)NC2CCC(C)CC2)o1 (stereo not given) | -28 | -3 | -1 | 4 | / | 0 | /
CCN(CC)CCN(C(=O)c1cc2ccccc2cc1OC)c1nc2ccc(F)cc2s1 | 29 | 6 | 2 | 4 | 45 | 0 | /
CCOc1ccc(S(=O)(=O)N2CCC(C(=O)NCCc3ccc(S(N)(=O)=O)cc3)CC2)cc1 | -16 | -2 | 1 | -12 | -13 | 0 | /
C/C(=N\NS(=O)(=O)c1ccc(C(C)(C)C)cc1)c1ccccc1 | 0 | -3 | -9 | -3 | -8 | 1 | /
CN=C1N(C)C[C@@H]2[C@@H]3C(=O)N(C)C(=O)[C@@H]3[C@](C)(C(=O)OC)N12 | 13 | / | -1 | / | / | -1 | /
CCCNC(=O)C(=O)Nc1ccc2c(c1)N(S(=O)(=O)c1cccs1)CCC2 | 50* | 31 | 0 | 8 | / | -2 | 69* | Full FLuc ctr=60*
COc1ccc(CCn2c(SCC(=O)Nc3cc(C)on3)nc3ccccc3c2=O)cc1OC | 59* | 17 | 6 | -11 | -10 | 2 | 24
SMILES | Mdm2 MdmX PPI | SKKanGAS inh | GRIN3A LBD mod | Beta cell apopt | CSC inhib | MPTP block | Mdm2-MdmX conf | others
Cc1ccccc1-n1c(SCC(=O)Nc2ccccc2Cl)nc2n[nH]c(C)c2c1=N | 66* | 11 | -6 | 1 | 16 | 0 | 12
CC12CCC(C(=O)N3CCC(Cc4ccccc4)CC3)(C(=O)C1=O)C2(C)C (stereo not given) | 5 | -7 | 2 | 5 | 4 | 5 | /
NC(=O)c1cc(S(=O)(=O)N2CC=C(c3ccccc3)CC2)cs1 | 9 | -1 | 2 | 0 | -3 | 0 | /
C/C(=N\Nc1ncnc2sc(C)c(C)c12)c1ccccn1 | 99* | -8 | -2 | 98* | / | 0 | 61* | Full FLuc ctr=77*
O=C(Cc1cccs1)Nc1nc2c(s1)CCCC2 | 56* | 8 | 0 | 1 | -1 | 1 | 47* | Full FLuc ctr=90*
Cc1cccc2sc(N(CCN(C)C)C(=O)/C=C/c3cccs3)nc12 | 63* | 4 | -9 | 15 | 36 | 2 | 31
N/C(=N\OC(=O)c1ccc(=O)n(Cc2ccccc2)c1)c1ccccn1 | 21 | -25 | 4 | -6 | -9 | -2 | /
COc1ccc(NC(=O)Cn2c(=O)oc3cc(S(=O)(=O)N4CCCC4)ccc32)cc1 | 12 | -4 | 0 | -6 | 10 | 1 | /
Cc1ccc2nc(C(C)(C)C)c(Cc3ccccc3C(F)(F)F)n2c1 | / | / | / | / | / | 0 | /
NC(=O)C1CCN(C(=O)CCC(=O)c2ccc(Br)cc2)CC1 | 16 | 3 | -1 | -2 | -7 | 0 | /
Cc1cccc(OCc2nnc(SCC(=O)c3c(N)n(C4CC4)c(=O)[nH]c3=O)o2)c1 | 0 | / | -1 | / | / | -2 | /
O=C(Cc1ccc(Br)cc1)NCc1ccccc1 | 64* | 1 | 1 | 22 | 60 | -1 | 52* | Full FLuc ctr=57*
CCOc1ccc(C(=O)COC(=O)Cc2n[nH]c(=O)c3ccccc23)cc1 | 57* | 7 | 2 | 31 | 56 | -3 | 75* | Full FLuc ctr=51*

Screening data as filed in PubChem BioAssay.
